# Measurements: the supplement of paper PMC6555819
# Tests used:
# Assay in all cases: PBM binding z-score (relative to random genomic background probes); higher = stronger binding; sequences stand for … in GC…GCGATTGACAGCGTAGAATGAAGG
# [1] = test system: RARb homodimer (NR concentration 270 nM)
# Method in brief: (§1)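 Random background probes are the reference for binding z-scores. These scores derive from regression-normalized fluorescence on custom Agilent 4×180K protein-binding microarrays incubated 1 h with ligand-free nuclear receptor dimers. Binding was detected with antibodies against each partner (one per run).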
# [2] = test system: RARg:RXRa (NR concentration 270 nM, RXRa partner concentration 90 nM)
# Method in brief: as §1
# [3] = test system: RARg homodimer (NR concentration 270 nM)
# Method in brief: as §1
# [4] = test system: RXRa DBDmut IVT, anti-RXR (DBD mutation: RXRa K156A/R161A, NR concentration 90 nM)
# Method in brief: as §1
# [5] = test system: RXRa homodimer (NR concentration 180 nM)
# Method in brief: as §1
# [6] = test system: THRa:RXRa (NR concentration 90 nM, RXRa partner concentration 90 nM)
# Method in brief: as §1
# [7] = test system: THRa homodimer (NR concentration 90 nM)
# Method in brief: as §1
# [8] = test system: VDR:RXRa (NR concentration 270 nM, RXRa partner concentration 90 nM)
# Method in brief: as §1
# [9] = test system: VDR homodimer (NR concentration 270 nM)
# Method in brief: as §1
Sequence,PBM binding z-score [1],PBM binding z-score [2],PBM binding z-score [3],PBM binding z-score [4],PBM binding z-score [5],PBM binding z-score [6],PBM binding z-score [7],PBM binding z-score [8],PBM binding z-score [9]
CGTCAAAGTTCCACTAAGGTAACGTAAAGCACGC,0.376,0.418,0.398,0.475,0.357,4.02,1.69,0.211,0.238
CAAACTAGGTCGCCGGAAGGTCAAAGTCCGCATG,4.43,6.47,4.32,1.22,4.39,3.68,1.44,4.5,2.39
AATACAGGGCCACTAGGCCAGAGTAGGTACGAAT,0.294,0.551,0.711,-0.4,0.289,-0.0637,-0.308,-0.225,0.318
TCATATAGGTAAACAGGGGAAAGTCCGTAAGTTA,0.507,0.245,0.0765,1.97,0.978,0.404,0.286,1.06,0.312
ATCTCTAGGTCACAAGTTCAGTGAAAGAGAGGAC,4.24,5.58,6.02,2.17,4.04,3.4,2.36,4.26,3.53
ATCTCTAGGTAACAAGCTCAGTGAAAGAGAGGAC,0.444,0.352,0.494,-0.305,0.272,1,0.56,0.159,-0.048
TCGCGGAGGACACGAAAGGTCAGAGCTCGACATC,4.42,4.79,5.1,0.362,3.86,3.6,0.956,3.13,0.898
GCAGACAGATGAAACGCAGGTAACTCAGGGTGGC,-0.914,-0.366,-0.316,-0.516,-0.162,0.473,-1.03,-0.643,-0.594
TCTAGTTGGTCACGGACGTCACACACGACGGGTA,1.04,1.2,1.55,0.677,0.866,0.233,-0.0119,0.743,0.188
GCAGACAGGTGAAACACAGGTAACTCAGGGTGGC,0.58,1.37,0.385,-0.322,0.982,1.28,-0.504,-0.244,-0.7
CCTGGTTGGTCAAGGTCACACACGCTATAGGTAC,4.45,4.58,4.71,1.46,4.69,4.36,4.54,4.37,3.51
TCTCGGAGGACACGAAGGTCAGAGCTTTCCAGAG,3.78,2.79,3.63,0.904,1.69,2.87,0.784,2.3,1.03
TCTTGTAGATCAAGCAGGTAAAGAAAGCCTGAGT,-0.462,-0.262,-0.32,0.476,-0.157,0.095,-0.499,0.212,-0.555
GTTCGGAGGACAAGGTCAGAGCTTTGTCCGTAGA,2.99,2.91,3.51,0.7,1.91,3.06,1.52,1.42,0.65
CGTCCACGGTCAGAGAGGTCAGTGAATGCCGAGT,4.32,3.6,4.74,0.914,2.75,2.54,0.458,4.97,2.11
ACTATTAGTTGAGACGAGGGCGACCGATAGGTTG,0.339,0.187,0.419,0.572,0.161,1.23,-0.4,0.133,0.337
CAAACTAGGTCAAATGTCAAAGTCGAGCCAACCA,3.4,5.2,5.17,2.58,5.14,3.36,0.944,3.1,1.05
TCTTGTAGATCAACAGGAAGTTAAGAAAGATCGA,-0.828,-0.328,-0.339,0.508,-0.0187,-0.307,-1.05,-0.0912,-0.551
ATATGTAGGATACATCCGGGTCATTCAGGCTATG,2.18,1.58,1.43,0.223,1.95,2.99,1.95,3.21,2.23
TTACCAAGGTGAAGGTCGTTGAGCCCTCTGTAGA,1.79,1.3,1.08,0.1,1.59,2.14,0.652,1,0.688
ACTAGTTGGTCAGCTGAGCTCACACACAATTCGG,0.0845,-0.0715,0.577,0.194,-0.234,0.0887,-0.346,-0.299,-0.289
TCTTGTAGATCAGCACGTTAAGAAAGCTGGCCAA,-0.823,-0.246,-0.479,0.626,-0.185,-0.261,-0.422,0.0103,-0.0275
ATATGTAGCTTAGCTGGGGTCATTCAGACTAGGC,3.13,3.19,2.02,1.54,5.09,3.92,2.85,4.78,3.19
GGAACGAGGGCAAGTTTATAGCAGAGTTTGATGG,1.78,1.5,2.19,2.62,0.81,1.07,0.0695,1.32,2.89
ACAGACAGGTGATGATGGTAACTCAGGCTATCAT,0.184,0.343,0.369,-0.173,0.335,0.48,0.015,-0.153,0.157
CCTACTGGGCCAAAAAGATCATTGATGCCGATAA,-0.443,-0.189,0.104,-0.443,-0.145,-0.348,-0.71,-0.303,-0.266
